Among the test systems are NCI-H23 lung; NCI-H226 lung; NCI-H322M lung; HOP-62 NSCLC; NCI-H460 lung; HOP-92 NSCLC; NCI-H522 lung; A549/ATCC NSCLC; 786-0 renal; COLO 205 colon; DU-145 prostate; K-562 leukemia; MALME-3M melanoma; MDA-MB-231 breast; RXF 393 renal; SF-268 CNS; SF-295 CNS; SF-539 CNS; UACC-257 melanoma; M14 melanoma.
Assay in all cases: NCI-60 one-dose screen, 48 h (100 = growth as untreated, 0 = no growth, -100 = all killed)
Details in all cases: 10 µM unless noted

About 83,000 compounds went through this panel and 20% of them were active in at least one assay; those are over-represented in the sample as a whole.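 Note: values are percent growth. 100 is the growth of untreated cells, values between 100 and 0 indicate rising inhibition; between -100 and 0 indicates cell death.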 Values without a mark were called inactive. Activity calls are given as the source filed them. Rule for the calls: active = growth percent below 10; inactive = the rest.

For the compound `O=C1OC(N(Cc2ccc(Cl)cc2)c2ccccc2)c2ccccc21` (stereo not given), the growth with NCI-H23 lung is 99.7%; with NCI-H226 lung, 92.9%; in the test with NCI-H322M lung, 89.6%; in the test with HOP-62 NSCLC, 88.9%; in the test on NCI-H460 lung it was 111%; in the test on HOP-92 NSCLC, 100%. In addition, the growth in the test on NCI-H522 lung is 65.8%; in the test on A549/ATCC NSCLC, 90.5%; with 786-0 renal, 91%; with COLO 205 colon, 104%; in the test with DU-145 prostate, 109%; in the test with K-562 leukemia it was 87%. Further, the growth with MALME-3M melanoma is 104%; with MDA-MB-231 breast it was 84.8%; with RXF 393 renal, 125%; in the test with SF-268 CNS, 105%; in the test on SF-295 CNS it was 104%; in the test on SF-539 CNS, 99.7%. For the same compound, the growth is 105% in the test on UACC-257 melanoma and 104% in the test on M14 melanoma.
For the compound `COc1ccc(/C=C/C(=O)c2ccc(-n3cc(CN4CCN(c5cc6c(cc5F)c(=O)c(C(=O)O)cn6C5CC5)CC4)nn3)cc2)cc1OC`, the growth in the test with NCI-H23 lung is 50.6%; with NCI-H226 lung, 32.4%; in the test on NCI-H322M lung, 52.6%; with HOP-62 NSCLC, 38.7%; in the test with NCI-H460 lung, 53.1%; in the test on HOP-92 NSCLC, 81.6%. Also, the growth is 49.5% in the test on NCI-H522 lung; 15.7% in the test on A549/ATCC NSCLC; 43.7% in the test on 786-0 renal; 60.9% in the test with COLO 205 colon; 45.8% with DU-145 prostate; 7.81% (active) in the test on K-562 leukemia. Besides, the growth in the test with MALME-3M melanoma is 57.5%; in the test on MDA-MB-231 breast it was 55.4%; in the test with RXF 393 renal, 4.51% (active); in the test on SF-268 CNS it was 59.5%; in the test with SF-295 CNS it was 67.5%; with SF-539 CNS, 7.09% (active). In addition, the growth was 62% in the test on UACC-257 melanoma and 28.2% in the test with M14 melanoma.
Consider `O=C(Nc1ccc(-n2ccc3c(NC(=O)c4ccccc4)nccc32)cc1)Nc1ccc(Cl)c(Cl)c1`, for which the growth with NCI-H23 lung is 42.4%; with NCI-H226 lung, 68%; in the test on NCI-H322M lung, -5.58% (active); in the test with HOP-62 NSCLC, -58.1% (active); with NCI-H460 lung it was -65.4% (active); in the test on HOP-92 NSCLC it was -6.97% (active). Moreover, the growth with NCI-H522 lung is -58.6% (active); with A549/ATCC NSCLC it was -75.8% (active); with 786-0 renal, -84% (active); with COLO 205 colon it was -53.4% (active); with DU-145 prostate, -32.6% (active); with K-562 leukemia it was -27.3% (active). For the same compound, the growth is -46.9% (active) in the test on MALME-3M melanoma; -65.2% (active) with MDA-MB-231 breast; -93.9% (active) in the test on RXF 393 renal; 1.8% (active) in the test with SF-268 CNS; -67% (active) with SF-295 CNS; -58.6% (active) with SF-539 CNS. Moreover, the growth was -69% (active) in the test with UACC-257 melanoma and -69.8% (active) in the test with M14 melanoma.
Turning to `CCOC(=O)C1CSC(C)(C(=O)OCC)N1` (stereo not given), the growth was 99.5% with NCI-H23 lung; 95.5% with NCI-H226 lung; 104% in the test on NCI-H322M lung; 90.6% in the test on HOP-62 NSCLC; 106% with NCI-H460 lung; 84.7% with HOP-92 NSCLC. Moreover, the growth is 76.7% in the test on NCI-H522 lung; 98.9% with A549/ATCC NSCLC; 90.8% in the test on 786-0 renal; 105% in the test on COLO 205 colon; 108% with DU-145 prostate; 103% with K-562 leukemia. The growth in the test on MALME-3M melanoma is 98.4%; with MDA-MB-231 breast, 107%; with RXF 393 renal, 115%; in the test on SF-268 CNS it was 106%; with SF-295 CNS, 106%; with SF-539 CNS, 104%. Moreover, the values for the growth in the test with UACC-257 melanoma and in the test with M14 melanoma were 111% and 98.7%, respectively.
`O=C1CCC(=O)N1C1CCCCC1`: the growth is 93% with NCI-H23 lung; 97.1% in the test with NCI-H226 lung; 81.5% in the test on NCI-H322M lung; 93.3% with HOP-62 NSCLC; 104% with NCI-H460 lung; 102% in the test with HOP-92 NSCLC. Moreover, the growth is 103% in the test on NCI-H522 lung; 115% in the test on A549/ATCC NSCLC; 106% in the test with 786-0 renal; 101% with COLO 205 colon; 107% in the test on DU-145 prostate; 107% in the test on K-562 leukemia. The growth in the test with MALME-3M melanoma was 82.6%; in the test on MDA-MB-231 breast, 103%; in the test on RXF 393 renal, 109%; in the test with SF-268 CNS it was 97.6%; with SF-295 CNS, 97.5%; with SF-539 CNS it was 101%. The growth in the test on UACC-257 melanoma is 108%; in the test with M14 melanoma, 94.5%.
In the case of `Cc1c(NC(=O)c2sc3nc4c(cc3c2N)CN(Cc2ccccc2)CC4)cccc1C(F)(F)F`, the growth in the test with NCI-H23 lung was 72.7%; in the test on NCI-H226 lung, 65.7%; in the test on NCI-H322M lung it was 73.1%; with HOP-62 NSCLC, 35.9%; in the test on NCI-H460 lung it was 18.7%; in the test with HOP-92 NSCLC it was 77.1%. Besides, the growth was 10.4% in the test with NCI-H522 lung; 53.7% in the test on A549/ATCC NSCLC; 84.4% with 786-0 renal; 21.6% with COLO 205 colon; 54.9% with DU-145 prostate; 8.08% (active) in the test on K-562 leukemia. Besides, the growth is 63.8% in the test on MALME-3M melanoma; 73.8% in the test on MDA-MB-231 breast; 67.2% with RXF 393 renal; 65.6% with SF-268 CNS; 41.5% in the test on SF-295 CNS; 65% in the test with SF-539 CNS. In addition, the growth was 52.2% with UACC-257 melanoma and 31.2% in the test on M14 melanoma.
As for `CCN(CC)C(=O)C1CCN(C(=O)c2ccccc2)CC1`, the growth is 95.1% in the test with NCI-H23 lung; 94.1% with NCI-H226 lung; 99.4% with NCI-H322M lung; 93.3% in the test with HOP-62 NSCLC; 104% in the test on NCI-H460 lung; 98.8% with HOP-92 NSCLC. Also, the growth in the test on NCI-H522 lung was 90.8%; in the test with A549/ATCC NSCLC, 104%; with 786-0 renal, 97.3%; in the test with COLO 205 colon, 106%; in the test with DU-145 prostate, 109%; in the test with K-562 leukemia, 99.1%. The growth with MALME-3M melanoma is 102%; with MDA-MB-231 breast, 105%; with RXF 393 renal it was 105%; in the test with SF-268 CNS, 92.7%; in the test on SF-295 CNS, 96.7%; with SF-539 CNS it was 101%. In addition, the growth was 103% with UACC-257 melanoma and 102% in the test on M14 melanoma.
Take `O=[N+]([O-])c1cccc(C2c3ccccc3Oc3ccccc32)c1`: the growth in the test on NCI-H23 lung is 94.6%; with NCI-H226 lung, 84.1%; in the test with NCI-H322M lung, 83.6%; in the test with HOP-62 NSCLC, 85.4%; in the test on NCI-H460 lung, 88.1%; in the test on HOP-92 NSCLC it was 81%. Moreover, the growth was 80.8% in the test on NCI-H522 lung; 87.4% in the test with A549/ATCC NSCLC; 99.9% with 786-0 renal; 90.3% in the test with COLO 205 colon; 101% in the test with DU-145 prostate; 65.7% in the test with K-562 leukemia. Further, the growth in the test with MALME-3M melanoma was 101%; in the test on MDA-MB-231 breast, 92%; in the test on RXF 393 renal it was 109%; with SF-268 CNS, 102%; with SF-295 CNS it was 76.9%; in the test with SF-539 CNS it was 112%. Also, the growth is 104% with UACC-257 melanoma and 110% with M14 melanoma.

The values above are taken from PubChem BioAssay (NCI).
